PubChem BioAssay (NCATS)
“And” between values parts separate entries of the source, which are not always exact repeats. Identical values can stand only once. Results filed as inconclusive are left out. The source made the active and inactive calls. Unless noted, the call rests on the fitted dose curve; in most records, active means well fitted curve in the direction sought with a large enough effect; inconclusive means small, poorly fitted or top-dose-only effect, or another doubt; inactive means no such curve, though single readings can be large; an effect the other way counts as inactive or inconclusive.

How the values were obtained:
[1] = Cell Viability - HepG2 (AID 433; calls by dose curve;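 further: potency means the concentration at half of the fitted maximal effect; potency for ATP loss meaning cytotoxicity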); details: qHTS
Procedure, shortened: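 In this qHTS format, a 40 h, 37 °C compound incubation of HepG2 cells in complete medium precedes a 20 min CellTiter-Glo step at room temperature. Tamoxifen and doxorubicin serve as positive controls; Hill-equation fits yield AC50.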

[2] = Cell Viability - MRC5 (AID 434; calls by dose curve;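 further: potency means the concentration at half of the fitted maximal effect; potency reflects cytotoxicity seen as loss of intracellular ATP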); details: MRC5 lung fibroblast viability, qHTS
Procedure, shortened: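 AC50 values come from Hill-equation fits of intracellular ATP loss, measured by CellTiter-Glo luminescence. Normal lung fibroblasts (MRC5) had 40 hr compound treatment at 37 C, normalized between DMSO and 100 uM tamoxifen.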

[3] = Cell Viability - SK-N-SH (AID 435; calls by dose curve;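 further: potency means the concentration at half of the fitted maximal effect; compound exposure lasted 40 h at 37 °C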); details: SK-N-SH neuroblastoma cell viability qHTS
Procedure, shortened: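 Human neuroblastoma line, 40 h exposure at 37 °C, ATP quantified via luciferase luminescence; DMSO and 100 uM tamoxifen define 0 and 100% inhibition for AC50 fitting.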

[4] = Cell Viability - HUV-EC-C (AID 542); details: HUV-EC-C endothelial cell viability, qHTS; series mostly up to 92.2 µM; further: on the % scale 0 is the no-effect control and ±100 the full control effect; nearly all actives have a fitted effect of over 35% in size
Procedure, shortened: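 Cells were seeded at 1000 per well and incubated 5 hr at 37 °C before compound addition. After 40 hr at 37 °C, CellTiter-Glo reagent was added for 20 min and luminescence read. AC50 values came from Hill-equation modelling.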

[5] = Cell Viability - Renal Proximal Tubule (AID 545); details: renal proximal tubule cells viability; at 91.7 µM (top of the series), primary cells of rat origin unless noted; further: nearly all actives have a fitted effect of over 40% in size
Procedure, shortened: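 In this qHTS format, normal rat kidney-derived proximal tubule cells in complete culture medium receive compound titrations, then sit 40 hours at 37 °C before luciferase-based ATP quantitation; potency is reported as AC50 from concentration-response curves.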

[6] = Cell Viability - Mesenchymal (AID 546); details: mesenchymal cells viability, qHTS; series mostly up to 91.7 µM;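 further: cells exposed to compound for 40 hours before reading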
Procedure, shortened: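 CellTiter-Glo luminescence (intracellular ATP, 20 min room temperature) after 40 hr compound exposure at 37 °C of 1000 glomerulus-derived human kidney mesenchymal cells/well; AC50 values obtained by fitting qHTS concentration-response data to the Hill equation.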

[7] = Cellular Toxicity (caspase-3) Jurkat (AID 655); details: Jurkat caspase-3 activation, luminescence, DMSO = 0%, tamoxifen = 100%; at 92.2 µM (top of the series);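 further: cells exposed to compound for 16 h at 37 °C before reading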
Procedure, shortened: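 qHTS in human Jurkat T-cell leukemia line: 16 hr compound treatment at 37 °C, caspase-3/7 activity measured by Caspase-Glo luminescence. AC50 derived from Hill equation.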

[8] = Cellular Toxicity (caspase-3) HUV-EC-C (AID 656); details: HUV-EC-C cells, caspase-3 activation (apoptosis), vehicle = 0, 100 µM tamoxifen = 100%; series mostly up to 92.2 µM
Procedure, shortened: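 Concentration-dependent caspase 3/7 induction was assessed in HUV-EC-C cells exposed for 16 hours. Data scaled between DMSO and tamoxifen (100 uM) controls.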

[9] = Cellular Toxicity (caspase-3) SHSY5Y (AID 657); details: SH-SY5Y caspase-3 activation, DMSO zero, 10 µM staurosporine = 100%; series mostly up to 91.7 µM;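 further: cells exposed to compound for 16 hours at 37 °C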
Procedure, shortened: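 Readout: caspase-cleaved peptide-aminoluciferin substrate driving luciferase light in SH-SY5Y neuroblastoma cells after 16 h treatment. Response normalized to DMSO and 10 uM staurosporine controls.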

[10] = Cellular Toxicity (caspase-3) BJ (AID 658); details: BJ fibroblasts, luminescence, normalized: DMSO 0%, staurosporine 100%; series mostly up to 91.7 µM
Procedure, shortened: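 Caspase-Glo 3/7 luminescence, read 1 hr after reagent at room temperature, in normal BJ fibroblasts exposed 16 hours at 37 °C. AC50 values from Hill-equation concentration-response, scaled between DMSO basal and 10 uM staurosporine as 100%.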

[11] = Cellular Toxicity (caspase-3) MRC-5 (AID 659); details: MRC-5 cells, luminescence, normalized: DMSO 0%, 10 µM staurosporine 100%; series mostly up to 91.7 µM
Procedure, shortened: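 Luminescent Caspase-Glo 3/7 read-out (1 h, room temperature) after a 16 h, 37 °C compound exposure of MRC-5 lung fibroblasts at 1500 cells/well. Concentration-response AC50 from Hill equation; 0% DMSO, 100% 10 uM staurosporine.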

[12] = Cellular Toxicity (caspase-3) Mesangial (AID 660); details: mesangial cells, normalized: DMSO 0%, 100 µM tamoxifen 100%; series mostly up to 91.7 µM;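 further: combined caspase 3 and 7 activity read by Caspase-Glo luminescence; cells exposed to compound for 16 h before the caspase read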
Procedure, shortened: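 Seed cells derived from normal human renal glomeruli, incubate 5 h, add compounds across concentrations and incubate 16 h at 37 °C. Caspase 3/7 activation is then quantified by luciferase light, with AC50 derived by Hill modeling.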

[13] = Cellular Toxicity (caspase-3) SK-N-SH (AID 661); details: SK-N-SH caspase-3 activation, qHTS, DMSO as zero, staurosporine as full; series mostly up to 91.7 µM
Procedure, shortened: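 Cells were seeded and incubated 5 hr at 37 °C, dosed with compound over a concentration range for 16 hr, then given Caspase-Glo 3/7 reagent for 1 hr at room temperature before luminescence reading.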

[14] = Cellular Toxicity (caspase-3) H-4-II-E (AID 663); details: H-4-II-E rat hepatoma, scaled: DMSO 0%, 100 µM tamoxifen 100%; series mostly up to 92.2 µM;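 further: cells exposed to compound for 16 hr before readout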
Procedure, shortened: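 Caspase 3/7 activation measured by luminescent aminoluciferin substrate cleavage after 16 hr compound treatment of H-4-II-E cells in complete medium. Increase normalized between DMSO (basal) and 100 uM tamoxifen (100%); Hill-equation AC50 from concentration-response.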

[15] = Cellular Toxicity (caspase-3) Renal Proximal Tubule (AID 667); details: renal proximal tubule cells; at 91.7 µM (top of the series), primary cells freshly taken from rat, solvent-only wells 0%, staurosporine 100% unless noted;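 further: cells exposed to compound for 16 hours at 37 °C before detection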
Procedure, shortened: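 Caspase-Glo 3/7 read-out, rat primary kidney proximal tubule cells. Compound exposure 16 h, 37 °C; detection after 1 h at RT. Activity scaled to DMSO and 10 uM staurosporine.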

[16] = MultiTox-Fluor Cytotoxicity Assay - LYMP1-001 - Dead Cells (AID 946); details: LYMP1-001 lymphoblastoid cells, dead-cell protease fluorescence; series mostly up to 92.2 µM
Procedure, shortened: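 Seed 2500 LYMP1-001 cells/well, incubate 5 hr at 37 C; add compound, 16 hr at 37 C; add MultiTox-Fluor reagent, 60 min RT; read dead-cell fluorescence Ex/Em=485/520. Normalize to DMSO and 15 uM tetraoctylammonium bromide.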

[17] = Cell Viability - LYMP1-002 - Assay at 16 hr (AID 948); details: LYMP1-002 lymphoblastoid cell viability; series mostly up to 92.2 µM;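 further: 0% = DMSO alone and full effect = 92 µM tetraoctylammonium bromide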
Procedure, shortened: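 In this qHTS, lymphoblastoid LYMP1-002 cells (human) receive compounds for 16 hr at 37 C. Viability is taken from CellTiter-Glo ATP luminescence, and AC50 derives from standard Hill fits.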

[18] = MultiTox-Fluor Cytotoxicity Assay - LYMP1-003 - Dead Cells (AID 961); details: LYMP1-003 lymphoblastoid cells, dead-cell protease fluorescence; series mostly up to 92.2 µM; further: nearly all actives have a fitted effect of over 70% in size
Procedure, shortened: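 LYMP1-003 lymphoblastoid, 2500 cells/well, 5 hr settle then 16 hr cpd at 37 C; MultiTox-Fluor reagent 60 min RT; Ex/Em 485/520 dead-cell signal; norm. DMSO = 0%, 15 uM tetraoctylammonium bromide = 100%; Hill AC50.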

[19] = qHTS assay for cell viability of HEK293 cells (AID 743288); details: ATP luminescence (CellTiter-Glo), 18 h; max response: hits give low values; further: on the % scale 0 is the no-effect control and ±100 the full control effect; nearly all actives have a fitted effect of over 50% in size
Procedure, shortened: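 HEK293, 18 h, 37 C, ATP luminescence. Cells at 2,000/well were allowed at least 5 h to settle before dosing; CellTiter-Glo developed 30 min at RT.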

[20] = qHTS assay for cell viability of the p53RE-bla HCT-116 cell line (AID 743292); details: p53RE-bla HCT-116 viability, ATP luminescence, 16 h; series mostly up to 95 µM; further: on the % scale 0 is the no-effect control and ±100 the full control effect; nearly all actives have a fitted effect of over 55% in size
Procedure, shortened: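 Luminescent ATP quantitation (CellTiter-Glo) served as the viability read-out; reagent was added after 16 h compound exposure at 37 C and read after 30 min at room temperature. Cells: p53RE-bla HCT-116, 4,000 per well.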

c1ccc(OP(Oc2ccccc2)Oc2ccccc2)cc1
inactive: Potency [1] > 92 µM | Potency [2] > 92 µM | Potency [3] > 92 µM | Potency [4] | activity change, negative = cytotoxicity [5] 1.28% | outcome [6] | caspase-3 activation [7] -1.12% | outcome [8] | outcome [9] | outcome [10] | outcome [11] | outcome [12] | outcome [13] | outcome [14] | caspase-3 activation [15] 1.22% | Potency [16] | Potency [17] | Potency [18] | max response [19] -13.6% and -7.52% | Potency [20]

CC(O)CCl (stereo not given)
inactive: Potency [1] > 92 µM | Potency [2] > 92 µM | Potency [3] > 92 µM | Potency [4] | activity change, negative = cytotoxicity [5] -0.642% | outcome [6] | caspase-3 activation [7] 1.88% | outcome [8] | outcome [9] | outcome [10] | outcome [11] | outcome [12] | outcome [13] | outcome [14] | caspase-3 activation [15] 7.82% | Potency [16] | Potency [17] | Potency [18] | max response [19] 2.39% and -2.48% | Potency [20]

Brc1ccc(Oc2cc(Br)c(Br)cc2Br)c(Br)c1
inactive: Potency [1] > 92 µM | Potency [2] > 92 µM | Potency [3] > 92 µM | Potency [4] | activity change, negative = cytotoxicity [5] -20.3% [at 91.7 µM] and -14.3% [at 91.7 µM] | outcome [6] | caspase-3 activation [7] 17.5% | outcome [8] | outcome [9] | outcome [10] | outcome [11] | outcome [12] | outcome [13] | outcome [14] | caspase-3 activation [15] 12.3% [at 91.7 µM] and -6.38% [at 91.7 µM] | Potency [16] | Potency [17] | Potency [18] | max response [19] -22.3% and -23.6% | Potency [20]

c1ccc2c(c1)CCCC2
inactive: Potency [1] > 92 µM | Potency [2] > 92 µM | Potency [3] > 92 µM | Potency [4] | activity change, negative = cytotoxicity [5] -0.896% | outcome [6] | caspase-3 activation [7] -0.484% | outcome [8] | outcome [9] | outcome [10] | outcome [11] | outcome [12] | outcome [13] | outcome [14] | caspase-3 activation [15] -4.18% | Potency [16] | Potency [17] | Potency [18] | max response [19] -7.83% | Potency [20]

C=CC1CC=CCC1 (stereo not given)
inactive: Potency [1] > 92 µM | Potency [2] > 92 µM | Potency [3] > 92 µM | Potency [4] | activity change, negative = cytotoxicity [5] 3.71% | outcome [6] | caspase-3 activation [7] 0.736% | outcome [8] | outcome [9] | outcome [10] | outcome [11] | outcome [12] | outcome [13] | outcome [14] | caspase-3 activation [15] 5.69% | Potency [16] | Potency [17] | Potency [18] | max response [19] -5.12% and -6.19% | Potency [20]

Cc1cccc(C#N)c1
inactive: Potency [1] > 92 µM | Potency [2] > 92 µM | Potency [3] > 92 µM | Potency [4] | activity change, negative = cytotoxicity [5] -8.34% | outcome [6] | caspase-3 activation [7] 0.831% | outcome [8] | outcome [9] | outcome [10] | outcome [11] | outcome [12] | outcome [13] | outcome [14] | caspase-3 activation [15] 10.9% | Potency [16] | Potency [17] | Potency [18] | max response [19] 0.442% | Potency [20]
